This note sets out measurements from PubChem BioAssay (NCI).

The nature of assay [1]: NCI Yeast Anticancer Drug Screen. Data for the rad50 strain (AID 155).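 Further: 0% = growth of vehicle-only cultures of the same strain.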 The conditions noted are these: S. cerevisiae rad50 strain growth inhibition; at 50.0 µM; stronger effect = higher value. The procedure, abridged: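 Vehicle-treated cultures provide the reference for the growth inhibition reported for compound-exposed, repair-deficient yeast.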
Assay [2] can be described thus: NCI Yeast Anticancer Drug Screen. Data for the mec2-1 strain (AID 157). To be noted: S. cerevisiae mec2-1 strain, at 50.0 µM, stronger effect = higher value. The method, boiled down:
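Mutant yeast (mec2-1) grown with compound; growth inhibition relative to vehicle control reported.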

The nature of assay [3]: NCI Yeast Anticancer Drug Screen. Data for the sgs1 mgt1 strain (AID 161).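 Further: 0% = growth of cultures given vehicle only.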 The conditions noted are these: S. cerevisiae sgs1 mgt1 strain, at 50.0 µM, stronger effect = higher value. The method, boiled down: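 Yeast cells carrying a defined DNA-repair defect were exposed to test compounds. Growth inhibition was measured relative to vehicle-treated controls.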
Assay [4] is described as follows: NCI Yeast Anticancer Drug Screen. Data for the cln2 rad14 strain (AID 165).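 Further: 0% = growth equal to vehicle treated cultures.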 To be noted: S. cerevisiae cln2 rad14 strain, at 50.0 µM, stronger effect = higher value. The method, boiled down: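 Readout is yeast growth inhibition versus vehicle-treated controls, using a strain with cln2 and rad14 alterations exposed to compound.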
Assay [5] in a line: NCI Yeast Anticancer Drug Screen. Data for the bub3 strain (AID 167). The conditions noted are these: S. cerevisiae bub3 mutant strain, at 50.0 µM, stronger effect = higher value. The procedure, abridged:
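Mutant yeast screening strain plus compound; vehicle-treated cultures serve as the 0% inhibition reference.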

A short description of assay [6]: NCI Yeast Anticancer Drug Screen. Data for the mlh1 rad18 strain (AID 175). To be noted: S. cerevisiae mlh1 rad18 strain growth inhibition; at 50.0 µM; stronger effect = higher value. The method, boiled down: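 Genetically defined yeast (DNA repair-deficient) exposed to compounds; growth inhibition determined relative to vehicle.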

The panel holds about 79,000 compounds, 15% with a hit somewhere; the sample as a whole holds those more often. Values without a mark were called inactive. Activity calls are given as the source filed them. No stated cut-off is given here; in the data, active means growth inhibition above about 70%; inactive means the rest.

Consider `OC1=CC(C2CCCCC2)CC(O)=C1` (stereo not given), for which the growth inhibition was 2.95% in assay [1]; -0.65% in assay [2]; -4.75% in assay [3]; -7.9% in assay [4]; -59.5% in assay [5]; -17.1% in assay [6].

Regarding `CNC(=O)OC(COC)CN1CCN(c2ccccc2C)CC1` (stereo not given), the growth inhibition was -25.8% in assay [1]; -47.8% in assay [2]; -10.6% in assay [3]; -1.25% in assay [4]; -8.3% in assay [5]; -6.5% in assay [6].

`S=c1cc(S)nc[nH]1`: the growth inhibition is 29% in assay [1]; 8.3% in assay [2]; 11.9% in assay [3]; 20.9% in assay [4]; 23.9% in assay [5]; 9.45% in assay [6].

Take `CC(NC(=O)C(NC(=O)c1ccc[n+](Cc2ccccc2)c1)C(C)C)C(N)=O` (stereo not given): the growth inhibition in assay [1] was 0.45%; in assay [2], 8.05%; in assay [3], -2.6%; in assay [4], -6.2%; in assay [5] it was -1.95%; in assay [6], 23.4%.

Take `CCC1C(=O)N(C)c2ccccc21` (stereo not given): the growth inhibition in assay [1] was -2.15%; in assay [2] it was -9.6%; in assay [3], -10.1%; in assay [4], 1.55%; in assay [5], -19.3%; in assay [6] it was 13.2%.

Take `N#C/C(=C\c1ccc(Cl)cc1)C(=O)c1ccccc1`: the growth inhibition was 9.4% in assay [1]; 12.8% in assay [2]; 29.8% in assay [3]; 20.9% in assay [4]; 6.95% in assay [5]; 22.7% in assay [6].

`CC1OS(=O)(=O)CS(=O)(=O)OC1C` (stereo not given): the growth inhibition in assay [1] was -50.1%; in assay [2], -24.9%; in assay [3], -12.8%; in assay [4] it was -61.4%; in assay [5], 4.8%; in assay [6], -6.15%.

As for `O=C(C#Cc1ccccc1)N1c2ccccc2CC1c1c[nH]c2ccccc12` (stereo not given), the growth inhibition is -7.25% in assay [1]; -6.2% in assay [2]; 0.7% in assay [3]; 2.55% in assay [4]; -2.8% in assay [5]; -6.85% in assay [6].

As to `O=C1CSC(c2ccc(Cl)c(Cl)c2)N1c1nncs1` (stereo not given), the growth inhibition is -18.7% in assay [1]; 11.8% in assay [2]; 17.1% in assay [3]; 10.4% in assay [4]; 14.7% in assay [5]; 23.4% in assay [6].

Consider `Cc1cccc(C(=O)O)c1[N+](=O)[O-]`, for which the growth inhibition in assay [1] was 10.4%; in assay [2] it was 1.05%; in assay [3], -8.25%; in assay [4] it was -8.35%; in assay [5], -14%; in assay [6], 7.1%.

Take `COc1ccc(S(=O)(=O)Nc2cccc(C(F)(F)F)c2)cc1`: the growth inhibition is 99% (active) in assay [1]; 99.7% (active) in assay [2]; 99.5% (active) in assay [3]; 98.5% (active) in assay [4]; 99.3% (active) in assay [5]; 99.5% (active) in assay [6].

As to `COc1ccc(CCNC(=O)C(=O)c2c[nH]c3ccccc23)cc1OC`, the growth inhibition in assay [1] is 12.6%; in assay [2], 18.8%; in assay [3], 22.4%; in assay [4], 14.3%; in assay [5], 9.55%; in assay [6], 25.2%.

Regarding `O=COCCO`, the growth inhibition in assay [1] is -12.6%; in assay [2], -5.6%; in assay [3] it was 7.6%; in assay [4], -9.85%; in assay [5] it was 1.75%; in assay [6], -9.1%.

`CSCCC(NCc1c(O)ccc2c(C)cc(=O)oc12)C(=O)O` (stereo not given): the growth inhibition in assay [1] is 16.5%; in assay [2], 0.85%; in assay [3], 14%; in assay [4], 25.9%; in assay [5], -1.05%; in assay [6], 26.7%.

Consider `C1=C(c2ccccc2)C(c2ccccc2)=C(c2ccccc2)C(c2ccccc2)C(c2ccccc2)=N1` (stereo not given), for which the growth inhibition in assay [1] is 2.75%; in assay [2], 10.2%; in assay [3] it was -2.95%; in assay [4], 21.4%; in assay [5] it was -2.5%; in assay [6], 8.55%.

Turning to `CCc1ccc(NC(=O)Nc2ccc(Cl)cc2)cc1`, the growth inhibition was -3.2% in assay [1]; 7.75% in assay [2]; -8.65% in assay [3]; -16.9% in assay [4]; -0.8% in assay [5]; -12.6% in assay [6].

In the case of `COc1ccc(C(C)c2cc(OC)c(OC)cc2OC)cc1` (stereo not given), the growth inhibition in assay [1] is 17.6%; in assay [2], 10.8%; in assay [3], 25.6%; in assay [4] it was -29.2%; in assay [5] it was 44.2%; in assay [6] it was 37.8%.

`Cc1cccc(C2CCCCC2OS(C)(=O)=O)c1` (stereo not given): the growth inhibition in assay [1] was -2.95%; in assay [2], -6.4%; in assay [3], -16.9%; in assay [4], -10.1%; in assay [5], 11.8%; in assay [6] it was -13.6%.

Regarding `[O]=[W](=[O])([OH])[OH]`, the growth inhibition in assay [1] was -11.3%; in assay [2], -13.2%; in assay [3] it was -15.4%; in assay [4], 11.7%; in assay [5] it was -11.6%; in assay [6], -17.5%.

Take `O=C(O)/C=C\C(=O)Nc1ccccn1`: the growth inhibition in assay [1] is -30.6%; in assay [2] it was -43.8%; in assay [3], -52.7%; in assay [4] it was -2.65%; in assay [5], -44.9%; in assay [6] it was -21.4%.
